# Measured values: PubChem BioAssay (EPA / NIEHS)
# Records with an inconclusive call do not appear. More than one record can exist for a structure, and the calls need not agree. Calls of active or inactive are those of the source. Rule for the calls: active = hit-call score of the fitted dose curve at least 0.9, where 1 is the maximum; inconclusive = response in the unintended direction; inactive = score below 0.9.
# Legend:
# [1] = biological target: Peroxisome proliferator-activated receptor gamma (Homo sapiens) (UniProt P37231); assay: NVS_NR_hPPARg: NovaScreen (NVS) Nuclear Receptor Binding Assay for human Peroxisome Proliferator-activated Receptor gamma (PPARg) (AID 2283370)
# In short: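 Chemicals were tested first in duplicate at 25 uM, then in concentration series if active. Binding to cell-free PPARg protein was measured by fluorescence polarization after 2 h, with loss of signal scored against DMSO.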
# [2] = test system: guinea pig Dopamine Transporter (DAT), gene 100714898; assay: NVS_TR_gDAT: NovaScreen (NVS) Transporter Assay for guinea pig Dopamine Transporter (DAT) (AID 2283369);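 note: active compounds lower bound radioligand signal relative to DMSO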
# In short: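 Scintillation counts of filter-retained radioligand report binding to guinea pig striatal membranes after 2 h. Activity scored as signal loss relative to DMSO, first at 25 uM in duplicate, then in concentration series to 50 uM.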
# [3] = biological target: human Dopamine Transporter (DAT), SLC6A3 (gene 6531) (UniProt Q01959); assay: NVS_TR_hDAT: NovaScreen (NVS) Transporter Assay for human Dopamine Transporter (DAT) (AID 2283374);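 note: activity means loss of bound radioligand signal relative to DMSO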
# In short: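 Duplicate single-point screening at 25 uM preceded concentration-series follow-up of actives. Binding was measured by competitive displacement of a radioligand from DAT protein, filter-counted by scintillation 1 h after dosing. Decrease relative to DMSO taken as activity.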
# [4] = test system: rat Norepinephrine Transporter (NET), gene 83511; assay: NVS_TR_rNET: NovaScreen (NVS) Transporter Assay for rat Norepinephrine Transporter (NET) (AID 2283373)
# In short: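 Competitive radioligand displacement at the rat NET using forebrain membrane preparations, 1 h incubation, filter-based scintillation readout. Primary testing in duplicate at a single 25 uM concentration; confirmed actives retested across concentrations.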
# [5] = biological target: human Norepinephrine Transporter (NET), SLC6A2 (gene 6530) (UniProt P23975); assay: NVS_TR_hNET: NovaScreen (NVS) Transporter Assay for human Norepinephrine Transporter (NET) (AID 2283377);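 note: cell-free membrane protein extracted from CHO cells expressing human NET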;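 for AC50: displacement of radioligand from human NET seen as loss of scintillation signal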
# In short: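 Single-concentration duplicate screen at 25 uM, then concentration-response for actives; displacement of specific radioligand from human NET in CHO membrane extracts, filter-based scintillation detection at 1 h relative to DMSO.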
# [6] = biological target: mouse Estrogen Receptor alpha (Era), Esr1 (gene 13982) (UniProt P19785); assay: NVS_NR_mERa: NovaScreen (NVS) Nuclear Receptor Binding Assay for mouse Estrogen Receptor alpha (Era) (AID 2283378);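 note: hit means loss of bound radioligand signal relative to DMSO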
# In short: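 Extracted mouse Era incubated with tritiated or iodinated radioligand plus test chemical, 18 h. Bound fraction separated on filters, counted by scintillation. DMSO = negative control/baseline; duplicate single-point at 25 uM, then concentration-response follow-up.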
# [7] = biological target: guinea pig Sigma Receptor, Non-selective Binding, SIGMAR1 (gene 100135589) (UniProt Q60492); assay: NVS_OR_gSIGMA_NonSelective: NovaScreen (NVS) Nuclear Receptor Binding Assay for guinea pig Sigma Receptor, Non-selective Binding (AID 2283367)
# In short: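 Guinea pig brain membrane sigma sites were labelled with a radioligand, and bound radioactivity was counted after filtration 1 h post-dose. Compounds were screened at 25 uM in duplicate, then retested as concentration series when active.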
# [8] = biological target: human Serotonin Transporter (SERT), SLC6A4 (gene 6532) (UniProt P31645); assay: NVS_TR_hSERT: NovaScreen (NVS) Transporter Assay for human Serotonin Transporter (SERT) (AID 2283372)
# Protocol: NVS_TR_hSERT is a biochemical, single-readout assay that uses extracted gene-proteins from Human platelet membranes in a tissue-based cell-free assay. Measurements were taken 1 hour after chemical dosing in a 96-well plate.NVS_TR_hSERT is one of one assay component(s) measured or calculated from the NVS_TR_hSERT assay. It is designed to make measurements of radioligand binding, a form of binding reporter, as detected with scintillation counting signals by Filter-based radiodetection technology.Data from the assay component NVS_TR_hSERT was analyzed into 1 assay endpoint. This assay endpoint, NVS_TR_hSERT, was analyzed in the positive analysis fitting direction relative to DMSO as the negative control and baseline of activity. Using a type of binding reporter, loss-of-signal activity can be used to understand changes in the binding as they relate to the gene SLC6A4. Furthermore, this assay endpoint can be referred to as a primary readout, because the performed assay has only produced 1 assay endpoint. To generalize the intended target to other relatable targets, this assay endpoint is annotated to the transporter intended target family, where the subfamily is neurotransmitter transporter.
# Binding assays used specific radioligands (tritiated, iodinated) with non-radioactive competitive displacement ligands in agonist or antagonist protocols (as indicated) and various reference compounds and inhibitors to titrate specific binding to receptors and transporters. Most enzyme assays (CYPs, kinases, phosphatases, proteases, HDACs) used recombinant protein and specific substrates (fluorescence mostly, some colorimetric and radioactive) and inhibitors, followed by a biochemical separation of substrate and product. All assays for the biochemical HTS were initially run in duplicate at a single concentration (10 uM for CYP450 assays and 25 uM for all others). […] Each assay was run with positive and negative controls, and concurrent controls on every plate. The follow-up (secondary) screen tested active chemical-pairs in concentration series, as well as a few additional assays not tested in the primary screen, some selected negative inactives, and several cases re-run in the concentration series for confirmatory purposes.
# Sequence of mouse Estrogen Receptor alpha (Era), Esr1 (gene 13982) (P19785 whole entry, looked up): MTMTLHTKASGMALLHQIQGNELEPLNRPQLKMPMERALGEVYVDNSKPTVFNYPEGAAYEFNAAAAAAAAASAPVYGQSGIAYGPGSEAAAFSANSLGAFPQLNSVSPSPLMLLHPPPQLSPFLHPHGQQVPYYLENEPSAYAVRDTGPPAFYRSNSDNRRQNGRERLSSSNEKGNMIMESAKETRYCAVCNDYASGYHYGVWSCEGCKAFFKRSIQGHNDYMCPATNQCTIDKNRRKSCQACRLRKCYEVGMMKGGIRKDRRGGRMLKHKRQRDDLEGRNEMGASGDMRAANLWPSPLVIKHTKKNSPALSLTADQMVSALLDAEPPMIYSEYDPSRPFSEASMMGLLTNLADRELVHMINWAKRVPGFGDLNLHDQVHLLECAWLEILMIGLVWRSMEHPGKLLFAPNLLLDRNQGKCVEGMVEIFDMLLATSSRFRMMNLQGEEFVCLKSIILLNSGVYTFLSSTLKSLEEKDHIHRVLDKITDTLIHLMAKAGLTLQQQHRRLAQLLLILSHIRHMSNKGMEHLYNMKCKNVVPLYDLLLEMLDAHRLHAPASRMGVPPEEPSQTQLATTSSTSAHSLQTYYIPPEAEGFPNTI
# Sequence of guinea pig Sigma Receptor, Non-selective Binding, SIGMAR1 (gene 100135589) (Q60492 whole entry, looked up): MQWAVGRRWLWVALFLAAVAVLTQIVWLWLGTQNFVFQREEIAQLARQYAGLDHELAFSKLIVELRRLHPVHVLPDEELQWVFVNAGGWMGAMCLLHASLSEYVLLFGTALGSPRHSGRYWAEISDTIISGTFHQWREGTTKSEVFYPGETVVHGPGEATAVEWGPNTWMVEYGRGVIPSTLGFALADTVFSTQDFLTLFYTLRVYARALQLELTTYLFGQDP
# Sequence of human Norepinephrine Transporter (NET), SLC6A2 (gene 6530) (P23975 whole entry, looked up): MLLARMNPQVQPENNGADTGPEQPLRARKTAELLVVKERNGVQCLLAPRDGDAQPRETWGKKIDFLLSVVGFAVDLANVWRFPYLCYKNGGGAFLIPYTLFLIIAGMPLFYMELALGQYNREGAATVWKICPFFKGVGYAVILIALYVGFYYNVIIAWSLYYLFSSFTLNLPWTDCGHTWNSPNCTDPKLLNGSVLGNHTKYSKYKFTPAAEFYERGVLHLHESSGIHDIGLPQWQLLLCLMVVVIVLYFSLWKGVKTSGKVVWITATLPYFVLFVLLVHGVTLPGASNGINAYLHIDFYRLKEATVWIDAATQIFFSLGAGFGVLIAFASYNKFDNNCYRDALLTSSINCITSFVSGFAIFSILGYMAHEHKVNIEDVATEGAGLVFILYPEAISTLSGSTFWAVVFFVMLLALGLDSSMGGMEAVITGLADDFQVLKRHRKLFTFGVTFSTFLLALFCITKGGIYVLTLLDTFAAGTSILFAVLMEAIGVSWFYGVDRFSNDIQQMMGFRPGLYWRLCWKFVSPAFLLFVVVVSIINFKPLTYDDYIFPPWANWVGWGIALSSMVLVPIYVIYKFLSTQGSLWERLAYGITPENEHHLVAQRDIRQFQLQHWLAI
# Sequence of human Dopamine Transporter (DAT), SLC6A3 (gene 6531) (Q01959 whole entry, looked up): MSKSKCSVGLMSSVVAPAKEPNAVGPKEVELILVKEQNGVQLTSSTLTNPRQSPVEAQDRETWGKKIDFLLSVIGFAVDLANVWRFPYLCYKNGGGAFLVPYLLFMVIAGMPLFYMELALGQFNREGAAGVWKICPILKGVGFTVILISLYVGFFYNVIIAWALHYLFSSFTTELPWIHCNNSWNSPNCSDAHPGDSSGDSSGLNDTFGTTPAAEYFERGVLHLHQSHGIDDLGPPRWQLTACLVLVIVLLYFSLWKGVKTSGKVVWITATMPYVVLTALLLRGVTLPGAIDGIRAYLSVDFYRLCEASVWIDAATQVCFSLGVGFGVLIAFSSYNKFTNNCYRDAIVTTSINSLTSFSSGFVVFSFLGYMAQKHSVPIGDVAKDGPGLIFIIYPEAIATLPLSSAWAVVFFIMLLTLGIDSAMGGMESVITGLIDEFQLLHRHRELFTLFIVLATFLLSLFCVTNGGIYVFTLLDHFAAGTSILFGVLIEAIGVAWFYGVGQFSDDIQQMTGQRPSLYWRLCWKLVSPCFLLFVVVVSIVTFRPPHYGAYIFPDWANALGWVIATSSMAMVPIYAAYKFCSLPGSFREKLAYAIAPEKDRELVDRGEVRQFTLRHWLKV
# Sequence of human Serotonin Transporter (SERT), SLC6A4 (gene 6532) (P31645 whole entry, looked up): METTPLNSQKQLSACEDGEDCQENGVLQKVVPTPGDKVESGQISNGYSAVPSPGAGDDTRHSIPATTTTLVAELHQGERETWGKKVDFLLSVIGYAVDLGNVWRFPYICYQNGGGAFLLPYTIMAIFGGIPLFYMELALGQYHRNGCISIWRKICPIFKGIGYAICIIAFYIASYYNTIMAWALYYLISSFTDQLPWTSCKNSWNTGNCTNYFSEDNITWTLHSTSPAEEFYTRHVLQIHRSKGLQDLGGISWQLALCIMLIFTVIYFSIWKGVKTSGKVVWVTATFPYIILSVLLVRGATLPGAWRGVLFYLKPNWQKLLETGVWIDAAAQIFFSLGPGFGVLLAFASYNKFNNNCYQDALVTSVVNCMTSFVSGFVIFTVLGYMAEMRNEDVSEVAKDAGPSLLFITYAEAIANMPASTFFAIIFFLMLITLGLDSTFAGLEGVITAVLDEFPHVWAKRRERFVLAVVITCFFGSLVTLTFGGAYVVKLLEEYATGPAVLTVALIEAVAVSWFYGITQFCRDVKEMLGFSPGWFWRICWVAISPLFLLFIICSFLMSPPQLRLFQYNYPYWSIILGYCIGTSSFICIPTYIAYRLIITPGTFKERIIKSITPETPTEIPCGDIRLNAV
# Sequence of Peroxisome proliferator-activated receptor gamma (Homo sapiens) (P37231 whole entry, looked up): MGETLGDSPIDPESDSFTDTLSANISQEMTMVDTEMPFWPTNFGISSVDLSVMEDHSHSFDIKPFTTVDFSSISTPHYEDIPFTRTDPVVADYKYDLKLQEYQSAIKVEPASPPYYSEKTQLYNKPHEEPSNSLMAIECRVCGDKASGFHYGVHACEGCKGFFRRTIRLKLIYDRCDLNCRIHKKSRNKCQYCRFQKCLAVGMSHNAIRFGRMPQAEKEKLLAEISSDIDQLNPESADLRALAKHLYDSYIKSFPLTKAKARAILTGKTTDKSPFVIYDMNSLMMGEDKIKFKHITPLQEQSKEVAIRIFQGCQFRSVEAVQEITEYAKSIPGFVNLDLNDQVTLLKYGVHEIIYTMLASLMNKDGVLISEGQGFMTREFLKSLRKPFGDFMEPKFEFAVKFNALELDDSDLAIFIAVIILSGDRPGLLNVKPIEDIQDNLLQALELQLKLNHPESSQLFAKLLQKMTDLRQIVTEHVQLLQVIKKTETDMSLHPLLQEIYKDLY
smiles,measurement,setting,value
CN1CCC[C@H]1c1cccnc1,outcome,[1],inactive
CC(C)(C)c1ccc(O)c(C(C)(C)C)c1,outcome,[2],inactive
same,AC50,[3],6.72 µM (active)
CC(=O)NC1(c2cccc(F)c2)CCN(CC[C@@]2(c3ccc(Cl)c(Cl)c3)CN(c3ccccc3)C(=O)CO2)CC1,AC50,[2],25.1 µM (active)
same,AC50,[4],9.66 µM (active)
same,AC50,[3],9.61 µM (active)
same,AC50,[5],10.1 µM (active)
same,outcome,[6],inactive
CCN(CC)CCNc1ccc(CNC=O)c2sc3ccc(OC)cc3c(=O)c12,AC50,[7],12.2 µM (active)
same,AC50,[2],14.9 µM (active)
same,outcome,[1],inactive
same,outcome,[8],inactive
same,outcome,[4],inactive
same,AC50,[3],12.8 µM (active)
same,AC50,[5],5.84 µM (active)
same,AC50,[6],1.37 µM (active)
CCC(C)(C)C1CCC(O)CC1 (stereo unspecified),outcome,[7],inactive
same,AC50,[6],6.46 µM (active)
same,outcome,[6],inactive
CCCCC(CC)COC(=O)CCCCC(=O)OCc1ccccc1 (stereo unspecified),outcome,[1],inactive
CCOC(=O)CC(O)(CC(=O)OCC)C(=O)OCC,outcome,[1],inactive
CCc1ccc(CCOc2ccc(CC3SC(=O)NC3=O)cc2)nc1 (stereo unspecified),outcome,[7],inactive
CC(C)(C)c1cc(C(C)(C)C)c(O)c(C(C)(C)C)c1,outcome,[1],inactive
CCCCCCCCCCCCc1ccccc1S(=O)(=O)O,AC50,[2],37 µM (active)
same,AC50,[1],194 nM (active)
same,AC50,[3],16.6 µM (active)
same,AC50,[5],9.86 µM (active)
same,AC50,[6],18 µM (active)
NC(=O)N(O)[C@@H]1C=C[C@H](Oc2cccc(Oc3ccc(F)cc3)c2)C1,AC50,[7],7.64 µM (active)
same,AC50,[2],7.24 µM (active)
same,outcome,[8],inactive
same,outcome,[4],inactive
same,AC50,[3],0.489 µM (active)
same,AC50,[5],15 µM (active)
CN(C)C=O,outcome,[1],inactive
OC1CCCCC1,outcome,[6],inactive
c1ccc2cc3c(ccc4ccccc43)cc2c1,outcome,[1],inactive
same,AC50,[5],14.7 µM (active)
same,outcome,[6],inactive
O=[N+]([O-])c1ccc(O)cc1,outcome,[1],inactive
same,outcome,[5],inactive
same,outcome,[6],inactive
COCC(C)O (stereo unspecified),AC50,[6],11.5 µM (active)
NC(=O)N1C(=O)C(C(=O)c2cc(Cl)cs2)c2cc(F)c(Cl)cc21 (stereo unspecified),AC50,[1],5350 nM (active)
same,AC50,[5],25 µM (active)
COCC(C)OCC(C)O (stereo unspecified),outcome,[1],inactive
same,outcome,[8],inactive
Cc1cc(CCN2CCN(c3nsc4ccccc34)CC2)cc2c1NC(=O)CC2(C)C,outcome,[1],inactive
CC[C@H](C)[C@@H](C(=O)O)n1sc2ccccc2c1=O,outcome,[1],inactive
O=C1OC2(c3ccccc31)c1cc(Br)c(O)c(Br)c1Oc1c2cc(Br)c(O)c1Br,outcome,[6],inactive
OCCC(F)(F)C(F)(F)C(F)(F)C(F)(F)C(F)(F)C(F)(F)C(F)(F)C(F)(F)F,outcome,[6],inactive
